A word on the AC50: it is the concentration giving half of the maximal activity seen.

Outcome and AC50 data for three compounds are collected here from PubChem BioAssay (EPA / NIEHS).

The nature of experiment [1]: ATG_CRE_CIS: Attagene CIS-FACTORIAL HepG2 Assay for human cAMP Responsive Element (CRE) binding protein 3 (AID 2282926). Particulars: HepG2 CRE cis-reporter, Attagene multiplexed mRNA; actives raise or lower the signal. In short, it runs like this:
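We dosed HepG2 cells bearing multiple cis-promoter reporter units for 24 h and measured reporter mRNA by RT-PCR with capillary electrophoresis detection. Bidirectional concentration-response fitting used DMSO as negative control.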

Experiment [2] deals with CCAAT/enhancer-binding protein beta (Homo sapiens) (UniProt P17676). The experiment in a line: ATG_C_EBP_CIS: Attagene CIS-FACTORIAL HepG2 Assay for human CCAAT/Enhancer Binding Protein (C/EBP) beta (AID 2282927). Conditions: HepG2 Attagene cis-factorial transcription factor reporter; actives raise or lower the signal. In short, it runs like this: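 Endogenous transcription factor activity in human liver HepG2 cells is inferred from induction of a CEBPB-linked reporter mRNA. Exposure lasts 24 h; activity is fitted in both directions relative to DMSO.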

A short description of experiment [3]: ATG_CMV_CIS: Attagene CIS-FACTORIAL HepG2 Assay for human CMV (Internal Marker) (AID 2282928).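 Further: endpoint acts as a background internal control marker rather than a target.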 Conditions: HepG2 CMV promoter reporter, transcription factor profiling; actives raise or lower the signal. In short, it runs like this: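 After transient transfection of HepG2 with reporter transcription units driven by cis-regulatory promoters, cells receive test chemical for 24 h. Labeled reporter amplicons, digested with HpaI, are sized and quantified by capillary electrophoresis against DMSO.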

Experiment [4] in a line: ATG_DR4_LXR_CIS: Attagene CIS-FACTORIAL HepG2 Assay for human Liver X Receptor (LXR), DR4 submotif (AID 2282929). Particulars: HepG2 Attagene DR4 cis-reporter, mRNA transcription; actives raise or lower the signal. The essentials: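 HepG2 cells were transiently transfected with multiple cis-regulated reporter units and dosed for 24 hours. The DR4 reporter mRNA was quantified by RT-PCR, 6-FAM labelling and capillary electrophoresis. Bidirectional fits used DMSO as baseline.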

Experiment [5] concerns the target Aryl hydrocarbon receptor (Homo sapiens) (UniProt P35869). The experiment in a line: ATG_Ahr_CIS: Attagene CIS-FACTORIAL HepG2 Assay for human Aryl Hydrocarbon Receptor (Ahr) (AID 2282930). Conditions: HepG2 AhR cis-factorial reporter transcription; actives raise or lower the signal. The essentials: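 Transient MRTU transfection of HepG2 → 24 h compound exposure → total RNA, oligo(dT) RT → PCR, 6-FAM extension, HpaI cut → CE fluorescence. DMSO = baseline; bidirectional curve fit.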

A short description of experiment [6]: ATG_AP_1_CIS: Attagene CIS-FACTORIAL HepG2 Assay for human Activator Protein 1 (AP-1) (AID 2282931). Particulars: HepG2 Attagene cis-factorial AP-1 reporter mRNA; actives raise or lower the signal. In short, it runs like this: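 HepG2 cells transiently transfected with cis-element-driven reporter transcription units, dosed for 24 hours. Reporter mRNA measured by RT-PCR, 6-FAM labelling, HpaI digestion and capillary electrophoresis. Bidirectional fitting against DMSO baseline.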

The nature of experiment [7]: ATG_AP_2_CIS: Attagene CIS-FACTORIAL HepG2 Assay for human Activator Protein 2 (AP-2) (AID 2282932). Particulars: HepG2 AP-2 cis-reporter, Attagene transcription factor profiling; actives raise or lower the signal. In short, it runs like this: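 Step one: transient transfection of HepG2 with reporter transcription units. Step two: 24 h chemical exposure. Step three: RNA extraction, RT-PCR, labelled fragment analysis by capillary electrophoresis; DMSO serves as baseline.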

Experiment [8] can be described thus: ATG_BRE_CIS: Attagene CIS-FACTORIAL HepG2 Assay for human Bone Morphogenetic Protein (BMP) Response Element (BRE) (AID 2282933). Particulars: HepG2 BMP response element reporter, Attagene transcription factor profiling; actives raise or lower the signal. In short, it runs like this:
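After a 24 h chemical treatment, transiently transfected HepG2 cells were lysed for RNA; reporter transcripts were quantified by fluorescent RT-PCR and capillary electrophoresis, normalised to DMSO.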

The nature of experiment [9]: ATG_E_Box_CIS: Attagene CIS-FACTORIAL HepG2 Assay for human Enhancer Box (E-box) (AID 2282936). Conditions: HepG2 E-box cis-reporter transcription, actives raise or lower the signal. In short, it runs like this: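 DMSO served as negative control and baseline for bidirectional fitting. Human hepatoma HepG2 cells, transiently transfected with cis-reporter constructs, were dosed 24 h; reporter mRNA read by RT-PCR and capillary electrophoresis.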

Experiment [10] in a line: ATG_M_61_CIS: Attagene CIS-FACTORIAL HepG2 Assay for M61 Transcription Factor (Internal Marker) (AID 2282937). Particulars: HepG2 Attagene CIS-FACTORIAL M61 internal marker reporter; actives raise or lower the signal. In short, it runs like this:
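HepG2 cells transiently transfected with multiplexed cis-promoter reporter units reporting endogenous transcription factor activity, measured 24 h after dosing. Reporter mRNA quantified by RT-PCR and capillary electrophoresis; bidirectional fit against DMSO baseline.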

A short description of experiment [11]: ATG_EGR_CIS: Attagene CIS-FACTORIAL HepG2 Assay for human Early Growth Response 1 (EGR1) (AID 2282938). Conditions: HepG2 Attagene CIS-FACTORIAL EGR reporter mRNA; actives raise or lower the signal. In short, it runs like this:
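HepG2 cells transiently transfected with cis-element-driven multiplexed reporter units, dosed for 24 h. EGR1-element reporter mRNA quantified by RT-PCR, 6-FAM labelling, HpaI digestion and capillary electrophoresis; bidirectional fit versus DMSO.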

Experiment [12] in a line: ATG_M_19_CIS: Attagene CIS-FACTORIAL HepG2 Assay for M19 Transcription Factor (Internal Marker) (AID 2282939). Conditions: HepG2 Attagene CIS-FACTORIAL M19 internal marker reporter; actives raise or lower the signal. The essentials: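 In this multiplexed cell assay, transiently transfected HepG2 reporter units report endogenous transcription-factor activity; after 24 hours of treatment, labelled reporter cDNA fragments are quantified by capillary electrophoresis and fitted bidirectionally against DMSO.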

Experiment [13] can be described thus: ATG_Ets_CIS: Attagene CIS-FACTORIAL HepG2 Assay for human Erythroblast Transformation Specific (ETS) (AID 2282941). Conditions: HepG2 ETS cis-reporter transcription, actives raise or lower the signal. The essentials: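 Human HepG2 hepatoma cells were transiently transfected with promoter-driven reporter constructs and treated for 24 hours. Reporter transcripts were quantified by RT-PCR with fluorescent primer extension; bidirectional curve fitting used DMSO as reference.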

Experiment [14] addresses Hepatocyte nuclear factor 3-beta (Homo sapiens) (UniProt Q9Y261). The experiment in a line: ATG_FoxA2_CIS: Attagene CIS-FACTORIAL HepG2 Assay for human Forkhead box A2 (FOXA2) (AID 2282942). Conditions: HepG2 cis-reporter transcription factor activity, 24 h; actives raise or lower the signal. The essentials:
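HepG2 transiently transfected with a multiplexed cis-promoter reporter library read endogenous FOXA2 activity. After 24 h compound exposure, reporter mRNA was quantified by RT-PCR, HpaI digestion and capillary electrophoresis. Bidirectional fit against DMSO.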

A short description of experiment [15]: ATG_FoxO_CIS: Attagene CIS-FACTORIAL HepG2 Assay for human Forkhead box O (FoxO) (AID 2282943). Conditions: HepG2 Attagene cis-reporter, FoxO element, mRNA; actives raise or lower the signal. The essentials: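 HepG2, transient MRTU transfection (cis element, endogenous TFs). Dose 24 h. TriZol RNA → oligo(dT) RT → PCR → 6-FAM primer extension → HpaI cut → CE. Gain/loss vs DMSO.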

Experiment [16] is described as follows: ATG_GATA_CIS: Attagene CIS-FACTORIAL HepG2 Assay for human GATA Binding Protein (AID 2282944). Particulars: HepG2 GATA cis-element reporter, Attagene multiplex mRNA; actives raise or lower the signal. In short, it runs like this: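 Measures endogenous transcription factor-driven reporter mRNA in HepG2 cells transiently carrying cis-regulated constructs. 24 h dosing; RNA via oligo(dT) reverse transcription, PCR, HpaI digestion, capillary electrophoresis; fitted relative to DMSO.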

Experiment [17] can be described thus: ATG_GLI_CIS: Attagene CIS-FACTORIAL HepG2 Assay for human Zinc Finger Protein GLI1 (AID 2282945). Particulars: HepG2, Attagene cis-factorial reporter mRNA, GLI element; actives raise or lower the signal. In short, it runs like this:
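Bidirectional curve fits relative to DMSO, using reporter mRNA levels from RT-PCR plus capillary electrophoresis. Cells were HepG2 transiently carrying cis-regulated reporter constructs, harvested 24 h after dosing.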

Experiment [18] has as its target Retinoic acid receptor alpha (Homo sapiens) (UniProt P10276). As to the kind of experiment: ATG_DR5_RAR_CIS: Attagene CIS-FACTORIAL HepG2 Assay for human Retinoic Acid Receptor Alpha (RARE), DR5 submotif (AID 2282934). Conditions: HepG2 Attagene cis-factorial RARE DR5 reporter, mRNA; actives raise or lower the signal. In short, it runs like this:
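Transient MRTU transfection of HepG2; 24 h compound treatment; TriZol RNA, oligo(dT) RT, PCR, FAM labelling, capillary electrophoresis. Bidirectional fit vs DMSO. Endogenous TF activity at DR5 RARE.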

Experiment [19] deals with Transcription factor E2F1 (Homo sapiens) (UniProt Q01094). The experiment in a line: ATG_E2F_CIS: Attagene CIS-FACTORIAL HepG2 Assay for human E2F Transcription Factor 1 (AID 2282935). Conditions: HepG2 Attagene cis-reporter, E2F reporter RNA transcripts; actives raise or lower the signal. In short, it runs like this: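 Total RNA from 24 h-treated, reporter-transfected HepG2 cells undergoes DNase I treatment, oligo(dT) reverse transcription, PCR and 6-FAM primer extension before capillary electrophoresis.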

Where “and” joins values, the source holds several entries; their conditions need not be identical. Equal values may be shown once. Some structures have more than one record in an assay (separate samples or runs), and their calls can disagree. Calls of active or inactive are those of the source. How the source made its calls: active means hit-call score of the fitted dose curve at least 0.9, where 1 is the maximum; inactive means score below 0.9.

Hepatocyte nuclear factor 3-beta (Homo sapiens), sequence (Q9Y261 whole entry, looked up): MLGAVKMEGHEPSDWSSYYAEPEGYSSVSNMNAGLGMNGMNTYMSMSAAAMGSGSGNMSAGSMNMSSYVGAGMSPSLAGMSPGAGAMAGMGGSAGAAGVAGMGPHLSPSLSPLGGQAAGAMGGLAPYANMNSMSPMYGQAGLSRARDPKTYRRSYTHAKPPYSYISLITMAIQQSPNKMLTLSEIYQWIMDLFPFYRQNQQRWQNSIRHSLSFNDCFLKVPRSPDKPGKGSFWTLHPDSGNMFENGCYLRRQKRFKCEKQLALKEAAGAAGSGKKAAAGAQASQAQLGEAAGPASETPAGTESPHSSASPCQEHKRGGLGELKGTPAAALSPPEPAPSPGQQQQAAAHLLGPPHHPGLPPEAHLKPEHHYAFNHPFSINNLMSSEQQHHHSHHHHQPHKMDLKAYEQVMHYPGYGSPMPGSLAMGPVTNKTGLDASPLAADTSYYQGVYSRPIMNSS
Aryl hydrocarbon receptor (Homo sapiens), sequence (P35869 whole entry, looked up): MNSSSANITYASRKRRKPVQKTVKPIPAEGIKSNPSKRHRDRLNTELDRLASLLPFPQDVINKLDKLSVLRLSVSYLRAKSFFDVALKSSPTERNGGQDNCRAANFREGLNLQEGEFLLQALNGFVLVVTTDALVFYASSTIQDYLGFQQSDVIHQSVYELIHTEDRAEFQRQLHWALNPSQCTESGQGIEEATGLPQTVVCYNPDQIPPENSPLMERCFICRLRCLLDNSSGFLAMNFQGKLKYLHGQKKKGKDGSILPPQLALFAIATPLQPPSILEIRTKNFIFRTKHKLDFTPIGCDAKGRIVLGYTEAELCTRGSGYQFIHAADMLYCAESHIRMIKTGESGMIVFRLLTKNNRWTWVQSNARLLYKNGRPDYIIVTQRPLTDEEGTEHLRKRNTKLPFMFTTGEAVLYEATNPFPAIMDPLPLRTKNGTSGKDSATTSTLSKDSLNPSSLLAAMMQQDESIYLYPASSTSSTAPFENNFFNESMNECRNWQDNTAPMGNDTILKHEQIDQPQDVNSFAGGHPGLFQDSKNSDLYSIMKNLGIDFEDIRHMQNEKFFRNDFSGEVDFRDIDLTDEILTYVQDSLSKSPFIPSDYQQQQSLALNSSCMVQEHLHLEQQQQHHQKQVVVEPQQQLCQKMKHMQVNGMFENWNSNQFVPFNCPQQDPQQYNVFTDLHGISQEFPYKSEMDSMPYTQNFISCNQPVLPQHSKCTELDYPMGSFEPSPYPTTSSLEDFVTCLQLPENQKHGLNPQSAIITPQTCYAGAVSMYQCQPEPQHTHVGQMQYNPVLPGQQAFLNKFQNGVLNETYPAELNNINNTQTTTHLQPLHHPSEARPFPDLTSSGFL
CCAAT/enhancer-binding protein beta (Homo sapiens), sequence (P17676 whole entry, looked up): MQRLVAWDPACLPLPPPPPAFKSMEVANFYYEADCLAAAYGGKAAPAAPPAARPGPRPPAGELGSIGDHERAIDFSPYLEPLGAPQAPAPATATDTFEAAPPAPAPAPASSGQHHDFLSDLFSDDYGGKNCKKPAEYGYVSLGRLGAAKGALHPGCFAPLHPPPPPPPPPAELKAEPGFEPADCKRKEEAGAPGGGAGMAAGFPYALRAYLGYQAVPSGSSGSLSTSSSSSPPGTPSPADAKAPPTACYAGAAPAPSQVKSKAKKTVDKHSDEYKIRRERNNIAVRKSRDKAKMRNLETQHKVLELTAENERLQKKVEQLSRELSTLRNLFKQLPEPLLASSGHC
Transcription factor E2F1 (Homo sapiens), sequence (Q01094 whole entry, looked up): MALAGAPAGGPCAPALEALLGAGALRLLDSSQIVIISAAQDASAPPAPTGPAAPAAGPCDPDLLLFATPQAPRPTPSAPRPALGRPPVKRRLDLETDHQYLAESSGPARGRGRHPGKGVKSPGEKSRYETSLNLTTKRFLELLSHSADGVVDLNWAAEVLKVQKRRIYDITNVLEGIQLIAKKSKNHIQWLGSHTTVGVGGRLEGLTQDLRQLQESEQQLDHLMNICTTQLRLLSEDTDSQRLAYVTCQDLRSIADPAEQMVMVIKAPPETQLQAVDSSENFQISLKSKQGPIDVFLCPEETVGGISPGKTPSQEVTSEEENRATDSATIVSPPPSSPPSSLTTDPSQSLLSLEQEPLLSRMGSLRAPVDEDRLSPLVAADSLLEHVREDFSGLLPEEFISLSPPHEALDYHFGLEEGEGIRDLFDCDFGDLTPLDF
Retinoic acid receptor alpha (Homo sapiens), sequence (P10276 whole entry, looked up): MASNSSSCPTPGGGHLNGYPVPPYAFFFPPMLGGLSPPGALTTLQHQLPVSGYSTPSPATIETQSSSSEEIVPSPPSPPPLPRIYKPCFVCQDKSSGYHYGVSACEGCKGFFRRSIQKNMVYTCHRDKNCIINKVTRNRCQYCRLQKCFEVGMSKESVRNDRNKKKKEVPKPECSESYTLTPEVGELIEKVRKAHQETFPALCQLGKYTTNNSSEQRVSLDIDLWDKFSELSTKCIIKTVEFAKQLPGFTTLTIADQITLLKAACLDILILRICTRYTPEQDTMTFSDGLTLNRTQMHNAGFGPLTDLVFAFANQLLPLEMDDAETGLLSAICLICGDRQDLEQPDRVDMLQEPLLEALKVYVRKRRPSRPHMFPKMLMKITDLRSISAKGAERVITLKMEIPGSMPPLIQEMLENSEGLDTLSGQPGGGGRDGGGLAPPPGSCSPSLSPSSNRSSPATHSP

Turning to `O=[N+]([O-])c1ccc(Oc2ccc(Cl)cc2Cl)cc1`, the compound was classed as inactive in experiment [1], in [2], in experiment [6], in [7], in [10] and in experiment [12]. Besides, the compound was called inactive in experiment [13], in experiment [14], in [15], in experiment [16] and in [17]. Further, the AC50 is 100 µM (active) in experiment [3]; 48.1 µM (active) in experiment [4]; 68.6 µM (active) in experiment [5]; 56.4 µM (active) in experiment [8]; 71.5 µM (active) in [9]; 28.3 µM (active) in [11].

As for `CCCCC(CC)COC(=O)c1ccc(C(=O)OCC(CC)CCCC)c(C(=O)OCC(CC)CCCC)c1` (stereo not given), the outcome in [1], in experiment [2], in [3], in [5], in experiment [6] and in [7] was inactive. In addition, the outcome in experiment [8], in experiment [18], in experiment [19], in experiment [9], in [10] and in [11] was inactive. Besides, the call in experiment [12], in [13], in experiment [14], in experiment [15], in experiment [16] and in [17] was inactive.

Take `C[C@]12C=CC3=C4CCC(=O)C=C4CC[C@H]3[C@@H]1CC[C@@H]2O`: the AC50 in [1] was 68.8 µM (active); in experiment [2] it was 18 µM (active); in [4], 19.8 µM (active); in experiment [5], 19.8 µM (active) and 35.7 µM (active); in experiment [7] it was 19.8 µM (active) and 26.5 µM (active) and 7.78 µM (active); in [11], 25.3 µM (active). Besides, the AC50 in [13] is 31.8 µM (active) and 30 µM (active); in experiment [15] it was 30.2 µM (active). Further, the compound was classed as inactive in experiment [1], in [2], in experiment [4], in experiment [5], in [6] and in experiment [7]. For the same compound, the result in experiment [8], in experiment [19], in experiment [9], in experiment [10], in [11] and in [12] was inactive. Also, the compound was classed as inactive in experiment [13], in experiment [14], in experiment [15], in [16] and in [17].
